Among the data in PubChem BioAssay (NCI) are growth values, retold here.

This is part of a sample that, as a whole, favours compounds with a hit. Of some 83,000 tested, about 20% had one in any assay.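 Negative percent growth values reflect cell death: -40 means 40% of the cells present at the start died, and -100 means all died.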 Activity calls are given as the source filed them. The calls were made as follows: active = growth percent below 10; inactive = the rest.

Some test systems named below: NCI-H23 lung; NCI-H226 lung; NCI-H322M lung; HOP-62 NSCLC; NCI-H460 lung; HOP-92 NSCLC; NCI-H522 lung; A549/ATCC NSCLC; 786-0 renal; COLO 205 colon; DU-145 prostate; K-562 leukemia; MALME-3M melanoma; MDA-MB-231 breast; RXF 393 renal; SF-268 CNS; SF-295 CNS; SF-539 CNS; UACC-257 melanoma; M14 melanoma.
Holding throughout (test): NCI-60 one-dose screen, 48 h (100 = growth as untreated, 0 = no growth, -100 = all killed)
Conditions in all cases: 10 µM unless noted

In the case of `CC1CCC(C)(C)c2ccccc21` (stereo not given), the growth is 97.2% (inactive) with NCI-H23 lung; 90% (inactive) in the test with NCI-H226 lung; 98.9% (inactive) in the test on NCI-H322M lung; 99.9% (inactive) in the test with HOP-62 NSCLC; 109% (inactive) in the test on NCI-H460 lung; 116% (inactive) in the test on HOP-92 NSCLC. Besides, the growth was 93.6% (inactive) in the test on NCI-H522 lung; 98.2% (inactive) in the test on A549/ATCC NSCLC; 101% (inactive) with 786-0 renal; 104% (inactive) in the test on COLO 205 colon; 110% (inactive) in the test with DU-145 prostate; 115% (inactive) in the test with K-562 leukemia. For the same molecule, the growth in the test with MALME-3M melanoma is 100% (inactive); in the test with MDA-MB-231 breast, 94.6% (inactive); in the test with RXF 393 renal, 109% (inactive); in the test with SF-268 CNS, 104% (inactive); with SF-295 CNS, 89.2% (inactive); with SF-539 CNS, 97.2% (inactive). Also, the results for the growth with UACC-257 melanoma and in the test on M14 melanoma were 100% (inactive) and 95.7% (inactive), respectively.
On to `Cc1ccccc1NC(=O)Oc1ccc(Cl)cc1C(=O)c1ccccc1`, for which the growth in the test on NCI-H23 lung was 95.1% (inactive); with NCI-H226 lung it was 92.5% (inactive); with NCI-H322M lung, 99.1% (inactive); with HOP-62 NSCLC, 88.1% (inactive); in the test with NCI-H460 lung it was 104% (inactive); in the test on HOP-92 NSCLC it was 83.9% (inactive). Besides, the growth is 88.4% (inactive) in the test on NCI-H522 lung; 91% (inactive) with A549/ATCC NSCLC; 102% (inactive) with 786-0 renal; 109% (inactive) in the test on COLO 205 colon; 87.4% (inactive) in the test on DU-145 prostate; 96.1% (inactive) with K-562 leukemia. Also, the growth was 105% (inactive) in the test with MALME-3M melanoma; 85.1% (inactive) in the test on MDA-MB-231 breast; 82% (inactive) with RXF 393 renal; 72.7% (inactive) with SF-268 CNS; 107% (inactive) with SF-295 CNS; 87.3% (inactive) in the test with SF-539 CNS. Moreover, the growth is 102% (inactive) with UACC-257 melanoma and 103% (inactive) in the test on M14 melanoma.
Take `COc1ccc(C2CCCCC2=O)cc1` (stereo not given): the growth in the test on NCI-H23 lung is 108% (inactive); in the test with NCI-H226 lung it was 113% (inactive); in the test on NCI-H322M lung, 113% (inactive); in the test with HOP-62 NSCLC, 95.5% (inactive); with NCI-H460 lung, 108% (inactive); in the test with HOP-92 NSCLC it was 98.9% (inactive). The growth with NCI-H522 lung is 106% (inactive); in the test on A549/ATCC NSCLC, 104% (inactive); in the test on 786-0 renal, 105% (inactive); in the test with COLO 205 colon, 104% (inactive); in the test with DU-145 prostate it was 123% (inactive); with K-562 leukemia it was 104% (inactive). Moreover, the growth was 120% (inactive) in the test on MALME-3M melanoma; 120% (inactive) in the test on MDA-MB-231 breast; 110% (inactive) with RXF 393 renal; 116% (inactive) in the test with SF-268 CNS; 100% (inactive) with SF-295 CNS; 102% (inactive) in the test on SF-539 CNS. Also, the growth is 106% (inactive) with UACC-257 melanoma and 108% (inactive) with M14 melanoma.
As for `O=C(O)Cc1ccccn1`, the growth with NCI-H23 lung is 102% (inactive); in the test on NCI-H226 lung, 102% (inactive); in the test on NCI-H322M lung it was 102% (inactive); in the test with HOP-62 NSCLC it was 109% (inactive); in the test with NCI-H460 lung, 108% (inactive); in the test with HOP-92 NSCLC it was 99.1% (inactive). Moreover, the growth in the test with NCI-H522 lung is 100% (inactive); in the test on A549/ATCC NSCLC it was 106% (inactive); with 786-0 renal, 102% (inactive); in the test with COLO 205 colon, 97.8% (inactive); with DU-145 prostate, 111% (inactive); in the test with K-562 leukemia, 108% (inactive). Also, the growth in the test on MALME-3M melanoma is 85.7% (inactive); in the test on MDA-MB-231 breast, 116% (inactive); with RXF 393 renal it was 133% (inactive); with SF-268 CNS, 100% (inactive); in the test with SF-295 CNS, 114% (inactive); in the test with SF-539 CNS, 109% (inactive). Also, the growth with UACC-257 melanoma is 98.6% (inactive); with M14 melanoma, 112% (inactive).
As to `CCOC(=O)N[C@H]1CCc2cc(OC)c(OC)c(OC)c2-c2ccc(SC)c(=O)cc21`, the growth in the test with NCI-H23 lung was 27.4% (inactive); in the test with NCI-H226 lung, -7.68% (active); in the test on NCI-H322M lung it was 30.7% (inactive); in the test on HOP-62 NSCLC, 30.1% (inactive); with NCI-H460 lung, 2.01% (active); in the test with HOP-92 NSCLC, 29.4% (inactive). Besides, the growth is -8.99% (active) in the test with NCI-H522 lung; 17.3% (inactive) in the test with A549/ATCC NSCLC; 15.6% (inactive) in the test on 786-0 renal; -4.99% (active) with COLO 205 colon; 0.871% (active) in the test with DU-145 prostate; 9.44% (active) in the test with K-562 leukemia. In addition, the growth in the test with MALME-3M melanoma was 51.4% (inactive); in the test with MDA-MB-231 breast, -22% (active); with RXF 393 renal, 10.7% (inactive); in the test on SF-268 CNS it was 23% (inactive); with SF-295 CNS, 3.33% (active); with SF-539 CNS, -21.9% (active). The growth is 71% (inactive) with UACC-257 melanoma and 4.1% (active) with M14 melanoma.
